Experimental data as given in PubChem BioAssay (NCATS).
Records with an inconclusive call do not appear. The source made the active and inactive calls. Unless noted, calls come from the whole dose curve; as a rule, active = well fitted curve in either direction with a large enough effect (not every such curve was filed as active); inconclusive = small, poorly fitted or top-dose-only effect, or another doubt; inactive = flat fitted curve, though single readings scatter.

Experiments:
[1] = molecular target: Lysosomal acid glucosylceramidase (Homo sapiens) (UniProt P04062); test: Glucocerebrosidase-p2 (AID 348; in the data active = potency below about 10 µM; note: potency is the fitted concentration of half-maximal effect); conditions: purified GBA, blue fluorogenic substrate, 40 min
Outline: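 Normal human glucocerebrosidase (0.2 nM) with blue fluorogenic substrate (80 uM final) in citrate/phosphate pH 5.9 with 10mM sodium taurocholate, 0.01% tween-20; 40 min RT, NaOH/glycine stop; fluorescence Ex 365/Em 440; AC50 from a titration from 0.6 nM upwards.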

[2] = AP1 Signaling Pathway (AID 357); conditions: ME-180 AP-1-bla reporter, EGF-induced, beta-lactamase ratio, 5 h; at 7.69 µM (top of the series) unless noted; note: % is set by controls: 0 for no effect and ±100 for the full control effect
Outline: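 AP-1-bla ME-180 cells with beta-lactamase reporter under AP-1 response element, stimulated with EC50 EGF; compounds titrated, 5 hours at 37 degrees Celsius. CCF4 read at 460/530 nm ratio; positive and negative modulators judged by AC50.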

[3] = molecular target: Cytochrome P450 1A2 (Homo sapiens) (UniProt P05177); test: p450-cyp1a2 (AID 410; calls by dose curve; note: potency is the fitted concentration of half-maximal effect;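 for activity change, negative = inhibition: -100% = full effect of reference inhibitor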); conditions: recombinant CYP1A2, luciferin-ME demethylation, luminescence; series mostly up to 57 µM
Outline: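 20nM CYP1A2, 100uM Luciferin-ME (=Km), 100mM KPO4; cpd 10 min RT; +NADPH regen, 60 min RT; stop/detect 20 min; luminescence. Normalized to furafylline 57 uM = full inhibition.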

[4] = NFAT Signaling Pathway (AID 444); conditions: Jurkat NFAT-bla M1, carbachol, beta-lactamase ratio, 5 h; at 7.69 µM (top of the series) unless noted;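 note: carbachol stimulus at about its EC50 of 1 µM final; % is set by controls: 0 for no effect and ±100 for the full control effect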
Outline: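 Jurkat cells carrying an NFAT-driven β-lactamase reporter and co-transfected muscarinic M1 receptor were treated with compound plus carbachol (1 uM final, an EC50 level) for 5 h at 37 °C. CCF4 loading followed for 1 h at RT; 460/530 nm ratio gave %activity.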

[5] = Stat Signaling Pathway (AID 446); conditions: ME-180 (cervical carcinoma) SIE beta-lactamase reporter, IL-6 stimulated, 5 h; at 7.69 µM (top of the series) unless noted;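 note: ME-180 cervical cancer cells given 40 pM IL-6 alongside compound; SIE-controlled beta-lactamase reporter measured as 460/530 nm FRET emission ratio; % is set by controls: 0 for no effect and ±100 for the full control effect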
Outline: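 Emission at 460 and 530 nm (excitation 405 nm) reports SIE-controlled beta-lactamase in ME-180 cells. Cells received compound with 40 pM IL-6 for 5 hrs at 37 C; data scaled between 300 pM IL-6 and 125 nM JAK-inhibitor controls.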

[6] = molecular target: Glucocorticoid receptor (Homo sapiens) (UniProt P04150); test: GR-EFC Redistribution (AID 451; calls by dose curve; note: potency is the fitted concentration of half-maximal effect); conditions: CHO-K1 GR-EFC translocation, beta-gal luminescence, 2 h
Outline: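 CHO-K1 cells stably expressing nuclear-localized β-gal enzyme acceptor and GR fused C-terminally to the enzyme donor fragment; ligand-driven nuclear translocation restores β-gal by complementation. Compounds titrated up to 46 uM final, 2 h at 37 °C; luminescence read.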

[7] = molecular target: Mitogen-activated protein kinase 10 (Mus musculus) (UniProt Q61831); test: JNK3 AlphaScreen Assay (AID 530); conditions: JNK3 lysate, c-Jun phosphorylation; series mostly up to 57.1 µM;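 note: kinase came from lysate of stimulated human HepG2 cells; signal reports phosphorylation of biotinylated GST-cJun 1-79 at Ser73 with 10 µM ATP; % is set by controls: 0 for no effect and ±100 for the full control effect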
Outline: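 Biotinylated GST-cJun(1-79) served as substrate for JNK3 in HepG2 lysates stimulated with IL-1beta and TNF-alpha. ATP was 10 uM final, pH 7.6. Ser73 phosphorylation was quantified by AlphaScreen (680 nm excitation).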

[8] = molecular target: 3',5'-cyclic-AMP phosphodiesterase 4B (Homo sapiens) (UniProt Q07343); test: qHTS Assay for Inhibitors of PDE-IV (AID 607; active = well fitted activation curve with a large enough effect in the main read-out, with a control signal flat, not every such curve was filed as active; note: % of control where 0% means no effect); conditions: HEK293 ACTOne CNG channel cells, membrane potential fluorescence; series mostly up to 22.9 µM
Outline: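 The readout is membrane depolarisation from a cAMP-sensing CNG channel, detected with a potential dye at ex 535/em 590. Cells were HEK293-derived (endogenous PDE-IV) at 1000 cells/well, titrated up to 22.9 uM final.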

[9] = molecular target: Cytochrome P450 3A4 (Homo sapiens) (UniProt P08684); test: qHTS Assay for Activators of Cytochrome P450 3A4 (AID 885; active = well fitted curve in the direction sought with a large enough effect; an effect the other way counts as inactive or inconclusive; note: nearly all actives have a fitted effect of over 65% in size; note: potency is the fitted concentration of half-maximal effect); conditions: recombinant CYP3A4, Luciferin-PPXE luminescence, 60 min; series mostly up to 57.1 µM
Outline: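 Activators are scored by enhanced luminescence from CYP3A4 conversion of luciferin-PPXE (25uM, equal to KM) to luciferin, after 60 min at RT with an NADPH-regenerating system.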

[10] = qHTS Assay for Lipid Storage Modulators (AID 1519; calls by dose curve); conditions: Drosophila S3 cells, BODIPY lipid droplet/cell ratio, laser cytometry, cells loaded with oleic acid; for activity change, negative = inhibition: at 57.5 µM (top of the series)
Outline: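 Cells seeded at 5,000 per well were treated with compounds over a concentration series and loaded with oleic acid (400 uM, as added). Lipid droplet fluorescence (488 nm excitation, 500-530 nm channel) was read by laser-scanning cytometry and normalized to 20 uM Triacsin C.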

[11] = Primary qHTS for small molecule stabilizers of the endoplasmic reticulum resident proteome: Secreted ER Calcium Modulated Protein (SERCaMP) assay (AID 1508630; active = well fitted curve in the direction sought with a large enough effect; an effect the other way counts as inactive or inconclusive; note: % is set by controls: 0 for no effect and ±100 for the full control effect); conditions: SH-SY5Y GLuc-SERCaMP (Gaussia luciferase released on ER calcium loss) secretion, thapsigargin, luminescence; series mostly up to 38.4 µM
Outline: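 The SH-SY5Y reporter protocol was run at 3 concentrations up to 38.3 uM (primary) or 11 concentrations (follow-up): 16 h compound, 100 nM thapsigargin for 4 h, then extracellular luciferase luminescence.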

[12] = molecular target: Cytochrome P450 2D6 (Homo sapiens) (UniProt P10635); test: qHTS Assay for Inhibitors and Substrates of Cytochrome P450 2D6 (AID 891; active = well fitted curve in the direction sought with a large enough effect; an effect the other way counts as inactive or inconclusive; note: potency is the fitted concentration of half-maximal effect; nearly all actives have a fitted effect of over 60% in size); conditions: recombinant CYP2D6, luciferin-ME EGE luminescence; series mostly up to 57.1 µM
Outline: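 Luminescent read-out of luciferin formed by 5 nM human CYP2D6 demethylating 30 uM Luciferin-ME EGE (Km level) over 60 min at room temperature after NADPH regeneration addition. Data normalized to full inhibition by 1.43 uM quinidine.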

[13] = measured here: cell count channel max response
[14] = measured here: lipid channel max response

Sequence of Cytochrome P450 3A4 (Homo sapiens) (P08684 whole entry, looked up): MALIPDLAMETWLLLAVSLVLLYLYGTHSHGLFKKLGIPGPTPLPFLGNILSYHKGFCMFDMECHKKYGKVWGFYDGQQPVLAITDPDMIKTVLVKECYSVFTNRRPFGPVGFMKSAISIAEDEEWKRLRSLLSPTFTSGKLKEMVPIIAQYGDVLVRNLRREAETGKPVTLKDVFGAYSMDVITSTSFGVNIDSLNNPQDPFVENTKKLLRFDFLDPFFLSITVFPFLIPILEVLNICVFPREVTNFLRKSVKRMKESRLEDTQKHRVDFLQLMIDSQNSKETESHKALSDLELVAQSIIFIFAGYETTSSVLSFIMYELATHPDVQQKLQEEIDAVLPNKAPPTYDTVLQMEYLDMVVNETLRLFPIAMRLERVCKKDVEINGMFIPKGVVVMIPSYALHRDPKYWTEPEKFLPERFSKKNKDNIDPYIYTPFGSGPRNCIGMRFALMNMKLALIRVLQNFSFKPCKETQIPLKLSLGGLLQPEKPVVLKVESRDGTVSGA
Sequence of Glucocorticoid receptor (Homo sapiens) (P04150 whole entry, looked up, the tested form may be a part): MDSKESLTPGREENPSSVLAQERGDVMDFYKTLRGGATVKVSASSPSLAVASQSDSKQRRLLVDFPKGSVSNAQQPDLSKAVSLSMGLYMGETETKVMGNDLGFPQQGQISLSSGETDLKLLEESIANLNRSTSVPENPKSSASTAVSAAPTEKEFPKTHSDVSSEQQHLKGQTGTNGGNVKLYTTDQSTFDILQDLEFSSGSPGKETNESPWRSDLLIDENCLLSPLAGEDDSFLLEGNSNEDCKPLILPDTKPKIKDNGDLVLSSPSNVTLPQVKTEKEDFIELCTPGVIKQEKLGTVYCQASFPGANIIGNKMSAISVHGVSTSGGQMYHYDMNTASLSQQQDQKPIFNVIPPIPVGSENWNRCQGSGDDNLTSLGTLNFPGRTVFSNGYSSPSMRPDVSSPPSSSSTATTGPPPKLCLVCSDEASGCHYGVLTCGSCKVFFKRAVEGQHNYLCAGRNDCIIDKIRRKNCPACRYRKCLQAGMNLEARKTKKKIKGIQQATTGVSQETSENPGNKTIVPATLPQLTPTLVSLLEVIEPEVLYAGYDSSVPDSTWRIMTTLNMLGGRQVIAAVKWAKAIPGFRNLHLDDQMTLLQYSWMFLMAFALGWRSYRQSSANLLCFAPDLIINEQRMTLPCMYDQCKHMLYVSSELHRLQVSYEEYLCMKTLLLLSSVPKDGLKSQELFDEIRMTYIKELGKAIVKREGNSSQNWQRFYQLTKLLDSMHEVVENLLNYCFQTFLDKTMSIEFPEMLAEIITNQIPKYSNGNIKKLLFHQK
Sequence of 3',5'-cyclic-AMP phosphodiesterase 4B (Homo sapiens) (Q07343 whole entry, looked up): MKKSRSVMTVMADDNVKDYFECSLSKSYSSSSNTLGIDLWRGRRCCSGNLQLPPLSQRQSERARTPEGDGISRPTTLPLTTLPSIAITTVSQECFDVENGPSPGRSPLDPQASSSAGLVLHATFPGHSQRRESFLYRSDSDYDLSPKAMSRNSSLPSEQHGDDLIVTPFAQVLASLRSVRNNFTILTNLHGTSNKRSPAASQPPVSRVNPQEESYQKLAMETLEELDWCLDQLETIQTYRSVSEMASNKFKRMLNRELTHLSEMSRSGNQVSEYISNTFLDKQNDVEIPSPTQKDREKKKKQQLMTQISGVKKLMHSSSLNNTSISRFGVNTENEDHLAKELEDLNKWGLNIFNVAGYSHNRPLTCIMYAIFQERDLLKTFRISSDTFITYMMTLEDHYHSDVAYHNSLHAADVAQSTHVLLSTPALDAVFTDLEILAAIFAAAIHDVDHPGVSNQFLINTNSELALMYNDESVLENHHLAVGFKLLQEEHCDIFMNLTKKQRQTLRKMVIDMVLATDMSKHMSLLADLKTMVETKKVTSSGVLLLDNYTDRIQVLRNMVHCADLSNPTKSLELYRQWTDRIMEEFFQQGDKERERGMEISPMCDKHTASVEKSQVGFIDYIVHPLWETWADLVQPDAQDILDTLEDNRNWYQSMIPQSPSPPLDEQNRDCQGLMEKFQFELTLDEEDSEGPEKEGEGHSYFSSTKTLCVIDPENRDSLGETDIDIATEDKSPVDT
Sequence of Lysosomal acid glucosylceramidase (Homo sapiens) (P04062 whole entry, looked up): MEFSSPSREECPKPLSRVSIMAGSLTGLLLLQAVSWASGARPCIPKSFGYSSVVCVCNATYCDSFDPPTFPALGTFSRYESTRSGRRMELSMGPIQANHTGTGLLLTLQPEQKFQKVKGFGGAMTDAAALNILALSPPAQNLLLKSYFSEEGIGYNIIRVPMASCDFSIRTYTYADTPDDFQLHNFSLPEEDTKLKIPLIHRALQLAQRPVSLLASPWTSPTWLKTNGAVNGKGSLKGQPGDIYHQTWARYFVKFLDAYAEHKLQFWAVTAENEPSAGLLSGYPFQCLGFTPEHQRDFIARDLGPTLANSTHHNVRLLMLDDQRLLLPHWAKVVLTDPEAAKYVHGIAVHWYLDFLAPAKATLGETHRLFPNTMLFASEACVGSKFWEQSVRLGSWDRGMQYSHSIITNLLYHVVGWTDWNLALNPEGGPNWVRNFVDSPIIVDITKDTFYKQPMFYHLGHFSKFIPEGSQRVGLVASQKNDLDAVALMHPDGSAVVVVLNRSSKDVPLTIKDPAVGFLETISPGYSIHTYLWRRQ
Sequence of Cytochrome P450 1A2 (Homo sapiens) (P05177 whole entry, looked up): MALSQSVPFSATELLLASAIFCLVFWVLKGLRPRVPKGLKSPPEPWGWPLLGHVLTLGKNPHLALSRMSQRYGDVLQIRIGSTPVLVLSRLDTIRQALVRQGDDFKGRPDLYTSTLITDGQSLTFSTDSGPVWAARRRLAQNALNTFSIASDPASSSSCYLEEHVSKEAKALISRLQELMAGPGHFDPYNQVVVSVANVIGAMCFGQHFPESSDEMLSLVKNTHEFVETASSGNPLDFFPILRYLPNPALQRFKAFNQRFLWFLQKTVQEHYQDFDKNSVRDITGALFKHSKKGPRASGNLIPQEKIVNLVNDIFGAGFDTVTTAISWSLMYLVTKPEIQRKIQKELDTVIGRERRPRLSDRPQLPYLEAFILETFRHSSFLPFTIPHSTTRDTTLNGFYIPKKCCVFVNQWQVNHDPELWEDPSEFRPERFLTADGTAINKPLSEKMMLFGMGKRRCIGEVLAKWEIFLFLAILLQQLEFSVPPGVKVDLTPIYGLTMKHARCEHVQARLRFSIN
Sequence of Cytochrome P450 2D6 (Homo sapiens) (P10635 whole entry, looked up): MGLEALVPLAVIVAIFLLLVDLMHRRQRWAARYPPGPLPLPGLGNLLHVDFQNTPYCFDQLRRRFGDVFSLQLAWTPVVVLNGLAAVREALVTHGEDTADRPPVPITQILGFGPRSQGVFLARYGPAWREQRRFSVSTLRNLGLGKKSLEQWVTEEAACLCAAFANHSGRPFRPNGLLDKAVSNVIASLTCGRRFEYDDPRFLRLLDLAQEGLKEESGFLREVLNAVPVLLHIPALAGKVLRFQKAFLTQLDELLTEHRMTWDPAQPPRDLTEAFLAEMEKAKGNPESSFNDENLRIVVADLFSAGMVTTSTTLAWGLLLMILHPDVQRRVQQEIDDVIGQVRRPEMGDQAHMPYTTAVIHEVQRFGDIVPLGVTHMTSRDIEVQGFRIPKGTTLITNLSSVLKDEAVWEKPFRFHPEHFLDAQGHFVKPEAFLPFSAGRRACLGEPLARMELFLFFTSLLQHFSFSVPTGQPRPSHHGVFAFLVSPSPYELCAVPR

SMILES | Potency [1] | activity change, negative = inhibition [2] | Potency [3] | activity change, negative = inhibition [4] | activity, negative = inhibition [5] | Potency [6] | outcome [7] | Potency [8] | Potency [9] | activity change, negative = inhibition [10] | max response [10, 13] | max response [10, 14] | Potency [11] | Potency [12]
COc1ccc(NC(=O)N2CC[C@@]3(CCCN(C(=O)c4cccn4C)C3)C2)cc1 | > 11.4 µM (inactive) | -0.362% (inactive) | inactive | 4.79% (inactive) | 8.48% (inactive) | > 46 µM (inactive) | inactive | inactive | inactive | 2.71% (inactive) | 12% | 14.4% | inactive | –
O=C(c1cnccn1)N1CCC[C@@]2(CCN(c3ncccn3)C2)C1 | > 11.4 µM (inactive) | -3.69% (inactive) | inactive | 7.98% (inactive) | -3.83% (inactive) | > 46 µM (inactive) | inactive | inactive | inactive | 5.72% (inactive) | 9.64% | 19.5% | inactive | –
Cc1noc(C)c1C(=O)N1CCC2(CCCN(Cc3nccs3)C2)CC1 | > 11.4 µM (inactive) | -7.07% (inactive) | inactive | -16.6% (inactive) | -1.5% (inactive) | > 46 µM (inactive) | inactive | inactive | inactive | 5.37% (inactive) | 14.6% | 22.3% | inactive | –
O=C(c1ccco1)N1CCC2(CC1)CN(C(c1ccccc1)c1ccccc1)C2 | > 11.4 µM (inactive) | -3.72% (inactive) | inactive | 11% (inactive) | -4.65% (inactive) | > 46 µM (inactive) | inactive | inactive | 10 µM (active) | 2.1% (inactive) | 5.15% | 9.48% | inactive | 1.26 µM (active)
O=C(c1ccco1)N1CCC2(CCCN(C(c3ccccc3)c3ccccc3)C2)CC1 | > 11.4 µM (inactive) | 26.1% (inactive) | 15.8 µM (active) | -80.8% (active) | 19.8% (inactive) | > 46 µM (inactive) | inactive | inactive | inactive | 2.05% (inactive) | 10.3% | 13.5% | inactive | –
CC(C)NC(=O)N1CC[C@@]2(CCCN(C(=O)c3csnn3)C2)C1 | > 11.4 µM (inactive) | 8.93% (inactive) | inactive | 20.3% (inactive) | 10.6% (inactive) | > 46 µM (inactive) | inactive | inactive | inactive | -0.319% (inactive) | 4.92% | 7.3% | inactive | –
COc1ccc(NC(=O)N2CCCC3(CCN(C(=O)c4cnccn4)CC3)C2)cc1 | > 11.4 µM (inactive) | -0.971% (inactive) | inactive | 1.32% (inactive) | -7.92% (inactive) | > 46 µM (inactive) | inactive | inactive | inactive | 4.77% (inactive) | 1.78% | 8.5% | inactive | –
O=C(c1cc(C(F)(F)F)cc(C(F)(F)F)c1)N1CCC[C@@]2(CCN(Cc3nccs3)C2)C1 | > 11.4 µM (inactive) | 4.84% (inactive) | 20 µM (active) | -21.5% (inactive) | -3.68% (inactive) | > 46 µM (inactive) | inactive | inactive | inactive | 1.58% (inactive) | 26% | 28.9% | inactive | –
CC(=O)N1CCC2(CCCN(c3ccccc3)C2)CC1 | > 11.4 µM (inactive) | -11.7% (inactive) | inactive | 9.86% (inactive) | -0.0216% (inactive) | > 46 µM (inactive) | inactive | inactive | inactive | 1.01% (inactive) | 9.92% | 12.8% | inactive | –
COc1ccc(NC(=O)N2CC3(CCN(C(=O)c4ccc(OC)cc4)CC3)C2)cc1 | > 11.4 µM (inactive) | -11.7% (inactive) | inactive | 16.6% (inactive) | -5.3% (inactive) | > 46 µM (inactive) | inactive | inactive | inactive | 3.98% (inactive) | 12.3% | 17.6% | inactive | –
COc1ccc(C(=O)N2CCC[C@@]3(CCN(Cc4ccc(C#N)cc4)C3)C2)cc1 | > 11.4 µM (inactive) | -1.6% (inactive) | inactive | -4.67% (inactive) | 3.73% (inactive) | > 46 µM (inactive) | inactive | inactive | inactive | 3.64% (inactive) | 10.2% | 17.8% | inactive | –
Cn1cccc1C(=O)N1CCC[C@@]2(CCN(c3ccccn3)C2)C1 | > 11.4 µM (inactive) | 0.459% (inactive) | 31.6 µM (active) | -3.64% (inactive) | -2.5% (inactive) | > 46 µM (inactive) | inactive | inactive | inactive | 4.31% (inactive) | 20% | 28% | inactive | –
